Laboratory results from PubChem BioAssay (NCATS).
Records with an inconclusive call do not appear. The source made the active and inactive calls. Unless noted, the call rests on the fitted dose curve; in most records, active means well fitted curve in the direction sought with a large enough effect; inconclusive means small, poorly fitted or top-dose-only effect, or another doubt; inactive means no such curve, though single readings can be large; an effect the other way counts as inactive or inconclusive.

Legend:
[1] = Confirmation and Secondary Assay for Modulators of Hemoglobin Beta Chain Splicing at IVS2 654 locus (AID 910);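 further: per-well total GFP intensity by laser scanning cytometry after 2-day treatment; % of control where 0% means no effect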
Method in brief: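 HeLa cells stably carrying EGFP interrupted by mutant beta-globin IVS2-654 intron (CMV-driven) were treated with compound for 2 days at 37C; corrected splicing was scored as total peak GFP intensity per well (488 nm excitation, 500-520 nm emission).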

[2] = Confirmation and Secondary Assay for Modulators of Hemoglobin Beta Chain Splicing at IVS2 705 locus (AID 930);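 further: HeLa cells stably expressing the EGFP-705 splicing reporter; GFP fluorescence per well restored by corrected splicing of the IVS2-705 intron in EGFP; series mostly up to about 46 µM; % of control where 0% means no effect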
Method in brief: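 Assay measures total GFP intensity per well in HeLa EGFP-705 cells after 2 days with compound; mis-splicing normally truncates EGFP, so fluorescence indicates corrected splicing.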

[3] = qHTS Assay for Identification of Small Molecule Agonists for Thrombopoietin (TPO) Signaling Pathway (AID 917); further: on the % scale 0 is the no-effect control and ±100 the full control effect
Method in brief: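 Cell-based luciferase reporter screen. Mouse Ba/F3 line stably expressing human TPO receptor; IL-3 removed overnight before plating. Co-treatment with compound and EC50 TPO (26 pM), 24 hrs at 37 C, then luminescence.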

[4] = target: Muscarinic acetylcholine receptor M1 (Rattus norvegicus) (UniProt P08482); experiment: qHTS Assay for Antagonists of Acetylcholine Muscarinic M1 Receptor: Kinetic Measurement of Intracellular Calcium Response (AID 943);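 further: Fluo-4 calcium signal as peak divided by basal fluorescence over 4 min; series mostly up to about 35 µM; nearly all actives have a fitted effect of over 75% in size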
Muscarinic acetylcholine receptor M1 (Rattus norvegicus), sequence (P08482 whole entry, looked up): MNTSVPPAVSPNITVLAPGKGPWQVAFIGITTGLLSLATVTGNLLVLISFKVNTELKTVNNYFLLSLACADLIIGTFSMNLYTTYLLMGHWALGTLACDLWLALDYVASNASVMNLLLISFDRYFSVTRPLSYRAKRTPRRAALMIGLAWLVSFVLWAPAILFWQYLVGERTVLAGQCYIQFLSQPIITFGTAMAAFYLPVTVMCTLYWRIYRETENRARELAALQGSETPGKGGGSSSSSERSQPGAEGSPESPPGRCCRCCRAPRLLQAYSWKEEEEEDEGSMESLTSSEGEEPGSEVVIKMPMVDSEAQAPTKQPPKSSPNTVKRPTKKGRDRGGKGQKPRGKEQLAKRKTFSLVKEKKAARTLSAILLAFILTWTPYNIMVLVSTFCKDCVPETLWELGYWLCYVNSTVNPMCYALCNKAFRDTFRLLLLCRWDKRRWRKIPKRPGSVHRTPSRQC
Method in brief: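 Quantitative HTS in CHO-M1 (rat receptor) cells: 10 min compound exposure ahead of 100 nM carbachol, Fluo-4 fluorescence followed 4 min, value expressed as peak-to-basal ratio.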

[5] = target: Muscarinic acetylcholine receptor M1 (Rattus norvegicus) (UniProt P08482); experiment: qHTS Assay for Antagonists of Acetylcholine Muscarinic M1 Receptor: Measurement of IP-One Response (AID 944); further: nearly all actives have a fitted effect of over 75% in size
Method in brief: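 Antagonism was measured as loss of carbachol-driven (EC80) IP1 accumulation in CHO cells carrying rat M1, using a homogeneous IP-One TR-FRET kit read at 620 and 665 nm.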

[6] = target: Pyruvate kinase (Leishmania mexicana) (UniProt Q27686); experiment: qHTS Validation Assay for Inhibitors of Leishmania Mexicana Pyruvate Kinase (AID 945);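 further: 0% = DMSO only neutral control wells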
Pyruvate kinase (Leishmania mexicana), sequence (Q27686 2-499 E452W): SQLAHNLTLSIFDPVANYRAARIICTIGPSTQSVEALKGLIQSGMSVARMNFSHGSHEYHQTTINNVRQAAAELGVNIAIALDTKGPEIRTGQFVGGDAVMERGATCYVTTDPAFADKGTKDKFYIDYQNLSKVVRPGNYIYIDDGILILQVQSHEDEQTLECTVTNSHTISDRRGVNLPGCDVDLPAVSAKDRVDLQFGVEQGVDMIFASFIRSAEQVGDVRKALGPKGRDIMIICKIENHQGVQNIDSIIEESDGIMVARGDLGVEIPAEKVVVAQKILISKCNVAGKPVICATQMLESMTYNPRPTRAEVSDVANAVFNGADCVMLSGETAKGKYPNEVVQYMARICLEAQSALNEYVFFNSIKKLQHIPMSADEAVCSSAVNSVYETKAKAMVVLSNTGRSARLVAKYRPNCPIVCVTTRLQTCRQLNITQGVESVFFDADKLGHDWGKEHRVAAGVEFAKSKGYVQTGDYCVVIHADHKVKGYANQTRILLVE
Method in brief: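 Pyruvate kinase activity of E451W LmPYK (0.2 nM) was followed as ATP output after 1 h at room temperature with 0.5 mM PEP and 0.1 mM ADP, detected by PKLight luminescence.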

[7] = target: Pyruvate kinase PKM (Homo sapiens) (UniProt P14618); experiment: qHTS Assay for Activators of Human Muscle Pyruvate Kinase (AID 954; active means well fitted curve in the direction sought with a large enough effect, not every such curve was filed as active;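 further: 0% = uninhibited enzyme and -100% = no enzyme or full thiadiazolimine inhibition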)
Pyruvate kinase PKM (Homo sapiens), sequence (P14618 whole entry, looked up): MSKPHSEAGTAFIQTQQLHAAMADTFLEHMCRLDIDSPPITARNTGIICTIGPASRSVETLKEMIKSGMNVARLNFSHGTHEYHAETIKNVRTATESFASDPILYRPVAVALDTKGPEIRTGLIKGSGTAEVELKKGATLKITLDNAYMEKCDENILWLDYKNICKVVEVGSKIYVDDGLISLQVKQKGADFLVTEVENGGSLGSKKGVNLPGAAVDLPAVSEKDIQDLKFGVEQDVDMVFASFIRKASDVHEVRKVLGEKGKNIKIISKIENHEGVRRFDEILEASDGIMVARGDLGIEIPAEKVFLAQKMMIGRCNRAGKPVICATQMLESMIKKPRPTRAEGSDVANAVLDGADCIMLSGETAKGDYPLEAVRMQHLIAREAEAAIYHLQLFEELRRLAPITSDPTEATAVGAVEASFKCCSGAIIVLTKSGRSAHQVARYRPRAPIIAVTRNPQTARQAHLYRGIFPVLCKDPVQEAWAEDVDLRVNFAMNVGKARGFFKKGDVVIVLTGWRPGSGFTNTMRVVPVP
Method in brief: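 Screening used highly purified human pyruvate kinase M2 under submaximal activity, with PEP at its Km and ADP below Km. After an hour at room temperature, ATP was read by luciferase luminescence.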

[8] = target: Alpha-galactosidase (Coffea arabica) (UniProt Q42656); experiment: Counterscreen for Glucocerebrosidase Inhibitors: qHTS Assay for Coffee Bean alpha-Galactosidase at pH 4.5 (AID 957);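 further: series mostly up to about 77 µM; plate controls were enzyme alone for no effect and no enzyme for full effect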
Alpha-galactosidase (Coffea arabica), sequence (Q42656 whole entry, looked up): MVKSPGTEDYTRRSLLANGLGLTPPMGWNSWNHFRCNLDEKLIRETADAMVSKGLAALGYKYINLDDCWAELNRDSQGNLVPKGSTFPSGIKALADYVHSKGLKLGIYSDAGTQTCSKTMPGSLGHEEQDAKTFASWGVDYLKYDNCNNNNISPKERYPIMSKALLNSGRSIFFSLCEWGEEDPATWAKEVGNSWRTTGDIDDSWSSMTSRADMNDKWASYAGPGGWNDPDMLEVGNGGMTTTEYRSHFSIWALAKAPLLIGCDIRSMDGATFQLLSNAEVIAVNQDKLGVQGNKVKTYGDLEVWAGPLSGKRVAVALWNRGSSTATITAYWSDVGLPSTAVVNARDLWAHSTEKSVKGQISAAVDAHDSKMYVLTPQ
Method in brief: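 Quantitative HTS of compounds (0.7 nM to 77 uM) against coffee bean alpha-galactosidase at pH 4.5, measuring 4-methylumbelliferone fluorescence released from 80 uM substrate.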

[9] = qHTS Assay for Identification of Small Molecule Agonists for Hypoxia Response Element Signaling Pathway (AID 914; active means well fitted activation curve with a large enough effect in the signal ratio, with a control signal flat, not every such curve was filed as active; the % refers to the signal ratio; further: % of control where 0% means no effect); conditions: ME-180 (cervical carcinoma) HRE-bla reporter, beta-lactamase ratio, CoCl2, 17 h; active compounds read high
Method in brief: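 Compounds in a titration series were added to ME-180 reporter cells alongside an EC50 level of CoCl2. After 17 hours, beta-lactamase activity was read as the 460nm/530nm emission ratio of CCF4, giving AC50 values.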

[10] = MultiTox-Fluor Cytotoxicity Assay - LYMP1-001 - Dead Cells (AID 946);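 further: 0% = DMSO and 100% = tetraoctylammonium bromide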
Method in brief: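 In this qHTS, 15 uM tetraoctylammonium bromide defined 100% and DMSO defined basal activity. Lymphoblastoid cells (LYMP1-001, 2500 per well) received compound for 16 hr at 37 C before a fluorogenic dead-cell substrate readout at 485/520 nm.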

[11] = Cell Viability - LYMP1-002 - Assay at 16 hr (AID 948);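 further: 0% = DMSO alone and full effect = 92 µM tetraoctylammonium bromide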
Method in brief: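 Seed 2500 LYMP1-002 cells per well in complete medium and hold 5 hr at 37 C. Add compound across a concentration series and incubate 16 hr at 37 C. Add CellTiter-Glo, wait 30 min at room temperature, read luminescence.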

[12] = MultiTox-Fluor Cytotoxicity Assay - LYMP1-002 - Live Cells (AID 955);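 further: cells exposed to compound for 16 hours; on the % scale 0 is the no-effect control and ±100 the full control effect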
Method in brief: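 In this qHTS viability format, lymphoblastoid cells (LYMP1-002, human) received compound for 16 hr at 37 C. Fluorogenic GF-AFC cleavage by viable cells was detected at 405/510 nm after 1 h at room temperature.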

[13] = MultiTox-Fluor Cytotoxicity Assay - LYMP1-002 - Dead Cells (AID 960);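 further: 0% = DMSO and 100% = tetraoctylammonium bromide; nearly all actives have a fitted effect of over 60% in size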
Method in brief: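 Concentration-dependent increases in membrane-leaked protease activity are quantified in LYMP1-002 cells after 16 hr treatment; values are normalized against DMSO and tetraoctylammonium bromide (15 uM) controls and AC50 derived by Hill modeling.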

[14] = MultiTox-Fluor Cytotoxicity Assay - LYMP1-003 - Dead Cells (AID 961);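 further: 0% = DMSO and 100% = tetraoctylammonium bromide; nearly all actives have a fitted effect of over 70% in size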
Method in brief: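 Acute toxicity is scored as increased dead-cell protease activity in human lymphoblastoid LYMP1-003 cells after 16 h compound exposure in complete culture medium. Activity is normalized to DMSO basal and 15 uM tetraoctylammonium bromide as full response.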

[15] = MultiTox-Fluor Cytotoxicity Assay - LYMP1-003 - Live Cells (AID 962);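 further: cells exposed to compound for 16 hours at 37 °C; 0% = DMSO only and full loss = 92 µM tetraoctylammonium bromide; cytotoxic hits lower the live-cell protease signal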
Method in brief: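 Human lymphoblastoid line LYMP1-003 in complete culture medium, treated 16 hr with titrated compounds. Viable cells quantified via cell-permeant GF-AFC substrate fluorescence; AC50 derived by Hill fitting.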

[16] = Cell Viability - LYMP1-003 - Assay at 24 hr (AID 963);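 further: plate controls were DMSO only for no effect and tetraoctylammonium bromide positive control for full effect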
Method in brief: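 The lymphoblastoid line was treated with titrated compounds for 24 hours, and viable cell number estimated from luciferase-based ATP luminescence.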

[17] = Cell Viability - LYMP2-001 (AID 921);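 further: series mostly up to about 92 µM; cells exposed to compound for 24 h at 37 °C; 0% = DMSO only and full inhibition = tetraoctylammonium bromide control wells; nearly all actives have a fitted effect of over 70% in size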
Method in brief: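 Steps: seed 2500 lymphoblastoid cells/well; 5 hr, 37 C; add compound; 24 hr, 37 C; CellTiter-Glo reagent, 30 min room temperature; read luminescence. Concentration-response modeled by Hill equation for AC50.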

[18] = MultiTox-Fluor Cytotoxicity Assay - LYMP1-001 - Live Cells (AID 947);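 further: 0% = DMSO only and full inhibition = tetraoctylammonium bromide control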
[19] = Cell Viability - LYMP1-003 - Assay at 40 hr (AID 964); further: series mostly up to about 92 µM; on the % scale 0 is the no-effect control and ±100 the full control effect; nearly all actives have a fitted effect of over 60% in size
Method in brief: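 Acute toxicity is scored as a concentration-dependent loss of intracellular ATP in LYMP1-003 cells (2500/well, complete medium) after 40 hr at 37 C, measured by CellTiter-Glo luminescence; AC50 values derive from standard Hill modelling.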

[20] = Cell Viability - LYMP2-003 (AID 965);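 further: cells exposed to compounds for 24 h before reading; 0% = DMSO only and full effect = 92 µM tetraoctylammonium bromide; nearly all actives have a fitted effect of over 50% in size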
Method in brief: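 Seed 2500 lymphoblastoid cells/well; incubate 5 hr, 37 C; add compounds; incubate 24 hr, 37 C; add CellTiter-Glo, 30 min RT; read luminescence. AC50 from Hill fit.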

NC(=O)CS(=O)C(c1ccccc1)c1ccccc1 (stereo not drawn)
inactive: outcome [1] | outcome [2]

O=c1[nH]oc2c1CCNC2
inactive: outcome [1] | outcome [3] | outcome [2] | outcome [4] | Potency [5] | outcome [6] | outcome [7] | outcome [8]

CC(NC(C)(C)C)C(=O)c1cccc(Cl)c1 (stereo not drawn)
inactive: outcome [1] | outcome [2]

COc1c2c(cc3c1OCO3)CCN(C)C2
inactive: activation [9] -5.25%

O=C(O)CCCc1ccc(N(CCCl)CCCl)cc1
inactive: outcome [1] | outcome [2] | outcome [6] | outcome [10] | outcome [11] | outcome [7] | outcome [12] | outcome [8] | Potency [13] | outcome [14] | outcome [15] | outcome [16]

CC(C)N(CCC(C(N)=O)(c1ccccc1)c1ccccn1)C(C)C (stereo not drawn)
inactive: outcome [1] | outcome [2]

Clc1ccc(C(c2ccc(Cl)cc2)C(Cl)(Cl)Cl)cc1
inactive: outcome [1] | outcome [17] | outcome [2] | outcome [10] | outcome [18] | outcome [11] | outcome [12] | Potency [13] | outcome [14] | outcome [15] | outcome [19] | outcome [20]

C[C@]1(O)CC[C@H]2[C@@H]3CCC4=CC(=O)CC[C@]4(C)[C@@]3(F)[C@@H](O)C[C@@]21C
inactive: outcome [17] | outcome [10] | outcome [18] | outcome [11] | outcome [12] | Potency [13] | outcome [14] | outcome [15] | outcome [16] | outcome [19] | outcome [20]

CN1C[C@H](C(=O)N[C@]2(C)O[C@@]3(O)[C@@H]4CCCN4C(=O)[C@H](Cc4ccccc4)N3C2=O)C=C2c3cccc4[nH]cc(c34)C[C@H]21
inactive: outcome [17] | outcome [10] | outcome [18] | outcome [11] | outcome [12] | outcome [14] | outcome [15] | outcome [16] | outcome [19] | outcome [20]

O=C(CCCN1CCC2(CC1)C(=O)NCN2c1ccccc1)c1ccc(F)cc1
inactive: outcome [1] | outcome [3] | outcome [2] | outcome [4] | outcome [6] | outcome [7] | outcome [8]

CCC1(c2ccc(N)cc2)CCC(=O)NC1=O (stereo not drawn)
inactive: outcome [1] | outcome [2]

CCCCC/C=C\C/C=C\C/C=C\C/C=C\CCCC(=O)NCC(=O)O
inactive: outcome [3] | outcome [4] | Potency [5] | outcome [6] | outcome [7] | outcome [8]

CNC(C)(C)Cc1ccccc1
inactive: outcome [1] | outcome [2]

NCCc1ccc(O)cc1
inactive: outcome [1] | outcome [3] | outcome [17] | outcome [2] | Potency [5] | outcome [6] | outcome [10] | outcome [18] | outcome [11] | outcome [7] | outcome [12] | outcome [8] | Potency [13] | outcome [14] | outcome [15] | outcome [16] | outcome [19] | outcome [20]

CCC1(CC)C(=O)C=CNC1=O
inactive: outcome [1] | activation [9] -12.7% | outcome [2]
